Screening results from PubChem BioAssay.
ERG-DNA inh – blocks human ERG Ets domain binding to DNA. fluorescence polarization, His-ERG Ets domain / labelled DNA. P11308. AID 624246. 370,000 compounds, 0.028% hits. Potency, µM (highest dose often 76.9 µM), without a hit: at the highest dose FP activity, negative = inhibition, hits mostly inhibitors; active = well fitted inhibition curve with a large enough effect in the polarisation, with a control signal flat; inconclusive = small, poorly fitted or top-dose-only effect, or effect the other way, or a change in a side signal; inactive = no such curve, though single readings can be large or run the other way; the % refers to the polarisation;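 note: polarization taken with two DNA probes labelled with fluorescein and Texas red; potency is the fitted concentration of half-maximal effect; % of control where 0% means no effect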
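His-tagged ERG Ets domain (1 uM in the protein solution; 300mM KCl, 50mM Tris-HCl, 1mM EDTA, 1mM DTT, pH 7.5) received compound, then a probe mix of 5 nM fluorescein-DNA and 100nM Texas-615-DNA. Fluorescence polarization was read for both dyes.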
TR SRC2 fluor cs – alters Texas Red total fluorescence, flagging assay interference; TRb/SRC2 Texas Red total fluorescence interference; Potency, µM (doses to about 106 µM), inactives show top-dose fluorescence change, negative = quenching; 280,000 compounds, 0.29% hits; active = well fitted curve in either direction with a large enough effect; inconclusive = small, poorly fitted or top-dose-only effect; note: potency is the fitted concentration of half-maximal effect; % is set by controls: 0 for no effect and ±100 for the full control effect
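Flags fluorescent or light-absorbing compounds by total fluorescence, S + 2P, at 555 nm excitation and 632 nm emission. Mixture: 20 nM Texas Red SRC2 peptide, 0.6 uM human TRb LBD, 1 uM T3, 5% DMSO; compound exposure 5 h at ambient temperature.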
TRb-SRC2 inh – inhibitors of human thyroid hormone receptor beta-SRC2 interaction; P10828; TRbeta-SRC2 peptide binding, fluorescence polarization; receptor liganded with 1 µM T3; Potency, µM (titrated, usually from 106 µM), inactives show top-dose activity change, negative = inhibition, actives largely listed as inhibitors; 280,000 compounds, 0.065% hits;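 note: potency is the fitted concentration of half-maximal effect; plate controls were bound peptide for no effect and peptide without receptor for full effect; nearly all actives have a fitted effect of over 50% in size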
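Human TRb ligand-binding domain (0.6 uM) is mixed with 20 nM Texas Red SRC2 peptide and 1 uM T3; after compound addition and 5 hr at ambient temperature, polarization is measured and normalized to unbound and bound controls.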
CBFb-RUNX1 inh – inhibitors of human CBF-beta and RUNX1 interaction; Q01196+Q13951; AlphaScreen CBFb-His/RUNX1-biotin binding, biochemical; Potency, µM (doses to about 59.8 µM), for inactives: top-dose activity, negative = inhibition, hits mostly inhibitors; 230,000 tested, under 10 active; AID 1477; note: % of control where 0% means no effect
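CBFb-His/RUNX1-biotin, 30 nM each, preincubated 20 min RT; compound 15 min RT; Ni + streptavidin beads 50 ng each, 90 min RT; AlphaScreen read.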
RGS12 GoLoco inh – blocks human Gai1 binding to RGS12 GoLoco peptide, red readout. AID 880. P63096. Gai1:RGS12 GoLoco peptide FP, rhodamine, 10 min. Potency, µM (doses to about 61.6 µM), for inactives: at the highest dose activity, negative = inhibition, most hits filed as inhibitors. 230,000 compounds, 0.44% hits; active = well fitted inhibition curve with a large enough effect, not every such curve was filed as active; inactive = no such curve, though single readings can be large or run the other way; note: potency is the fitted concentration of half-maximal effect; % is set by controls: 0 for no effect and ±100 for the full control effect; nearly all actives have a fitted effect of over 30% in size
Target sequence (P63096 whole entry, looked up): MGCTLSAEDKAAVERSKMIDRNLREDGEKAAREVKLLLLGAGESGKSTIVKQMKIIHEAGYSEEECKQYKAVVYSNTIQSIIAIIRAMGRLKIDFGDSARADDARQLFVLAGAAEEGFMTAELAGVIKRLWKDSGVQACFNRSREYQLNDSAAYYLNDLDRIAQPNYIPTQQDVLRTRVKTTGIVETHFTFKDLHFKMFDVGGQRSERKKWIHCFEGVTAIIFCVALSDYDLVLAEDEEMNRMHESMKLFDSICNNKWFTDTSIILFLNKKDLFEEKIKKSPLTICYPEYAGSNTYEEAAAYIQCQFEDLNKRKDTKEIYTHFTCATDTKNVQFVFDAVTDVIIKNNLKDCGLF
* hit, by the source's call; [ ] = another dose, or the depositor's remark. Shown is part of a subset that was picked to be rich in hits. Unless noted, calls come from the whole dose curve; as a rule, active = well fitted curve in the direction sought with a large enough effect; inconclusive = small, poorly fitted or top-dose-only effect, or another doubt; inactive = no such curve, though single readings can be large; an effect the other way counts as inactive or inconclusive.

How did CCc1cccc(C)c1NC(=O)c1cn2c3c(ccc(Cl)c3c1=O)OC(C)C2 (centres undefined) do in these assays?
ERG-DNA inh: 4%; TR SRC2 fluor cs: 100µM*[quencher]; TRb-SRC2 inh: -19%

What do the screens show for `CCC(CC)NC(=O)COC(=O)c1cc(SC)ccc1Cl`?
ERG-DNA inh: 13µM*; TR SRC2 fluor cs: -2%; TRb-SRC2 inh: 5%; CBFb-RUNX1 inh: 11%; RGS12 GoLoco inh: -9%

How did COc1ccc(/C=N/N=C2/NC(=O)CC(C(=O)O)S2)cc1 (centres undefined) do in these assays?
ERG-DNA inh: -5%; TR SRC2 fluor cs: -1%[53 µM]; TRb-SRC2 inh: 0%[53 µM]; CBFb-RUNX1 inh: 17%; RGS12 GoLoco inh: 9%

What do the screens show for `CCCCCc1ccc(-c2ccc(Br)cc2)nc1`?
ERG-DNA inh: -6%; TR SRC2 fluor cs: -1%; TRb-SRC2 inh: -1%

What do the screens show for `CSc1nc2ccc(NS(=O)(=O)c3cccc(Cl)c3Cl)cc2s1`?
ERG-DNA inh: 3%; TR SRC2 fluor cs: 1.1µM*[quencher]; TRb-SRC2 inh: -9%[53 µM]; CBFb-RUNX1 inh: -4%; RGS12 GoLoco inh: 23%

How did CCCCNc1c2c3c(cccc3n(C)c1=O)C(=O)c1ccccc1-2 do in these assays?
ERG-DNA inh: inconclusive; TR SRC2 fluor cs: 7%; TRb-SRC2 inh: -15%; CBFb-RUNX1 inh: inconclusive; RGS12 GoLoco inh: 14µM*

Results for Cc1c2cccn2cc[n+]1C ?
ERG-DNA inh: -1%; TR SRC2 fluor cs: -3%; TRb-SRC2 inh: 1%; CBFb-RUNX1 inh: 3%; RGS12 GoLoco inh: 8.9µM*

Results for Nc1ccc2nc(SCC(=O)Nc3ccc(N4CCOCC4)c(Cl)c3)sc2c1 ?
ERG-DNA inh: 7%; TR SRC2 fluor cs: -5%; TRb-SRC2 inh: -8%; CBFb-RUNX1 inh: -1%; RGS12 GoLoco inh: -74%

What do the screens show for `CCCCC(CC)C(=O)OCCOCCOCCOC(=O)C(CC)CCCC` (centres undefined)?
TR SRC2 fluor cs: -3%[201 µM]; TRb-SRC2 inh: 1%[201 µM]

What do the screens show for `O=C(NCC(c1cccnc1)N1CCc2ccccc21)C(=O)Nc1ccccc1F` (centres undefined)?
ERG-DNA inh: 6%; TR SRC2 fluor cs: 0.32µM*[quencher]; TRb-SRC2 inh: -16%

Results for c1ccc2c(c1)ccc1ccccc12 ?
ERG-DNA inh: 2%; TR SRC2 fluor cs: 1%[201 µM]; TRb-SRC2 inh: 0%[201 µM]; CBFb-RUNX1 inh: 1%[21.7 µM]; RGS12 GoLoco inh: -5%

What do the screens show for `CCOc1ccc(NC(=O)OC(C)C)cc1OCC`?
TR SRC2 fluor cs: -2%[201 µM]; TRb-SRC2 inh: 3%[201 µM]

What do the screens show for `COC(CNC(=O)c1ccc2c3c(onc13)-c1ccccc1C2=O)OC`?
ERG-DNA inh: 16%; TR SRC2 fluor cs: 3%; TRb-SRC2 inh: -1%; CBFb-RUNX1 inh: -27%; RGS12 GoLoco inh: 10µM*

Results for CCCCC(CC)COC(C)=O (centres undefined) ?
TR SRC2 fluor cs: -2%[201 µM]; TRb-SRC2 inh: 6%[201 µM]

Results for CN1C(=O)c2cccc(NCCCN3C(=O)c4ccccc4C3=O)c2C1=O ?
ERG-DNA inh: 7%; TR SRC2 fluor cs: 2%; TRb-SRC2 inh: -5%; CBFb-RUNX1 inh: 6%; RGS12 GoLoco inh: 8%

What do the screens show for `CCCNC(=O)Cn1sc2nc(C)cc(C)c2c1=O`?
ERG-DNA inh: -5%; TR SRC2 fluor cs: 0%; TRb-SRC2 inh: -2%; CBFb-RUNX1 inh: 6%; RGS12 GoLoco inh: 7.9µM*

Results for COCCN(C(=O)COC(=O)C(C)(C)Oc1ccc(Cl)cc1)c1c(N)n(Cc2ccccc2)c(=O)[nH]c1=O ?
ERG-DNA inh: 13%

How did COc1ccc(C2OC34CCCCC3C(C#N)(C#N)C2(C#N)C(=N)O4)cc1 (centres undefined) do in these assays?
ERG-DNA inh: -9%; TR SRC2 fluor cs: 5%; TRb-SRC2 inh: -20%; CBFb-RUNX1 inh: 9%; RGS12 GoLoco inh: -90%

How did CCCCn1cnc2cc(NCc3ccccc3Cl)ccc21 do in these assays?
ERG-DNA inh: 2%; TR SRC2 fluor cs: 0.063µM*[quencher]; TRb-SRC2 inh: -23%[53 µM]
